# Results: PubChem BioAssay
# Several values for one entry are separate records, joined by “and”; a condition that tells them apart may be missing. Equal values may be shown once. Activity calls are given as the source filed them. Rule as the data show it: active = inhibition above about 80%; inactive = the rest.
# Assay: growth inhibition, single agent or in combination, cell-based, chromothripsis tumors, cisplatin or BGB combos (AID 1671449);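 also: cells exposed for 96 hours; 0% = vehicle DMSO and 100% = killing by high DMSO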
# Settings: LFS_MB_P medulloblastoma cells, at 0.5 µM, stronger effect = higher value
row,SMILES,inhibition
1,Cc1ccc2nc(NCCN)c3ncc(C)n3c2c1,11.2% (inactive)
2,C[C@]1(c2nc3c(C(N)=O)cccc3[nH]2)CCCN1,-27.2% (inactive) and -25.3% (inactive)
3,O=C(O)[C@H](Cc1c[nH]c2ccccc12)N1C(=O)c2ccccc2C1=O,-11.4% (inactive)
4,CN(C)CCN1C(=O)c2cccc3cc(N)cc(c23)C1=O,-4.37% (inactive)

# Same assay, conditions: LFS_MB_P medulloblastoma cells, measured here: combination with BGB IC20, at 0.005 µM
row,SMILES,inhibition
1,Cc1ccc2nc(NCCN)c3ncc(C)n3c2c1,0.796%
2,C[C@]1(c2nc3c(C(N)=O)cccc3[nH]2)CCCN1,-35.2% and -15.1%
3,O=C(O)[C@H](Cc1c[nH]c2ccccc12)N1C(=O)c2ccccc2C1=O,-13.3%
4,CN(C)CCN1C(=O)c2cccc3cc(N)cc(c23)C1=O,-27.8%

# Same assay, conditions: LFS_MB_P medulloblastoma cells, measured here: combination with BGB IC40, at 0.005 µM
row,SMILES,inhibition
1,Cc1ccc2nc(NCCN)c3ncc(C)n3c2c1,-31.1%
2,C[C@]1(c2nc3c(C(N)=O)cccc3[nH]2)CCCN1,-26.8% and -17.3%
3,O=C(O)[C@H](Cc1c[nH]c2ccccc12)N1C(=O)c2ccccc2C1=O,-16.5%
4,CN(C)CCN1C(=O)c2cccc3cc(N)cc(c23)C1=O,-17.6%

# Same assay, conditions: LFS_MB_P medulloblastoma cells, measured here: combination with BGB IC40, at 0.05 µM
row,SMILES,inhibition
1,Cc1ccc2nc(NCCN)c3ncc(C)n3c2c1,-6.91%
2,C[C@]1(c2nc3c(C(N)=O)cccc3[nH]2)CCCN1,-28.3% and -28.8%
3,O=C(O)[C@H](Cc1c[nH]c2ccccc12)N1C(=O)c2ccccc2C1=O,-16.7%
4,CN(C)CCN1C(=O)c2cccc3cc(N)cc(c23)C1=O,-30.5%

# Same assay, conditions: LFS_MB_P medulloblastoma cells, measured here: combination with cisplatin, at 0.5 µM, stronger effect = higher value
row,SMILES,inhibition
1,Cc1ccc2nc(NCCN)c3ncc(C)n3c2c1,74.2%
2,C[C@]1(c2nc3c(C(N)=O)cccc3[nH]2)CCCN1,-54% and -57%
3,O=C(O)[C@H](Cc1c[nH]c2ccccc12)N1C(=O)c2ccccc2C1=O,-21.3%
4,CN(C)CCN1C(=O)c2cccc3cc(N)cc(c23)C1=O,-36.3%

# Same assay, conditions: LFS_MB_P medulloblastoma cells, measured here: combination with cisplatin, at 5 µM, stronger effect = higher value
row,SMILES,inhibition
1,Cc1ccc2nc(NCCN)c3ncc(C)n3c2c1,-17.8%
2,C[C@]1(c2nc3c(C(N)=O)cccc3[nH]2)CCCN1,-58.4% and -45%
3,O=C(O)[C@H](Cc1c[nH]c2ccccc12)N1C(=O)c2ccccc2C1=O,-30.6%
4,CN(C)CCN1C(=O)c2cccc3cc(N)cc(c23)C1=O,4.24%

# Assay: growth inhibition, single agent and combos, cell-based, chromothripsis tumors, cisplatin or BGB combos (AID 1671450);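 also: cells exposed to compound for four days; 0% = vehicle DMSO and 100% = cell killing by high DMSO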
# Settings: HDN33 neuroblastoma cells, BGB combo, at 5 µM, stronger effect = higher value
row,SMILES,inhibition
1,Cc1ccc2nc(NCCN)c3ncc(C)n3c2c1,63.5%
2,C[C@]1(c2nc3c(C(N)=O)cccc3[nH]2)CCCN1,-41.3% and 0.864%
3,O=C(O)[C@H](Cc1c[nH]c2ccccc12)N1C(=O)c2ccccc2C1=O,-27.5%
4,CN(C)CCN1C(=O)c2cccc3cc(N)cc(c23)C1=O,41.4%

# Same assay, conditions: HDN33 neuroblastoma cells, at 0.5 µM, stronger effect = higher value
row,SMILES,inhibition
1,Cc1ccc2nc(NCCN)c3ncc(C)n3c2c1,-5% (inactive)
2,C[C@]1(c2nc3c(C(N)=O)cccc3[nH]2)CCCN1,-26.5% (inactive) and -7.62% (inactive)
3,O=C(O)[C@H](Cc1c[nH]c2ccccc12)N1C(=O)c2ccccc2C1=O,-36.3% (inactive)
4,CN(C)CCN1C(=O)c2cccc3cc(N)cc(c23)C1=O,-23.5% (inactive)

# Same assay, conditions: HDN33 neuroblastoma cells, cisplatin combo, at 5 µM, stronger effect = higher value
row,SMILES,inhibition
1,Cc1ccc2nc(NCCN)c3ncc(C)n3c2c1,55.9%
2,C[C@]1(c2nc3c(C(N)=O)cccc3[nH]2)CCCN1,-8.25% and -1.94%
3,O=C(O)[C@H](Cc1c[nH]c2ccccc12)N1C(=O)c2ccccc2C1=O,-28.6%
4,CN(C)CCN1C(=O)c2cccc3cc(N)cc(c23)C1=O,48.1%

# Same assay, conditions: HDN33 neuroblastoma cells, measured here: with BGB IC20 combination, at 0.5 µM, stronger effect = higher value
row,SMILES,inhibition
1,Cc1ccc2nc(NCCN)c3ncc(C)n3c2c1,-7.6%
2,C[C@]1(c2nc3c(C(N)=O)cccc3[nH]2)CCCN1,-35.3% and -12.7%
3,O=C(O)[C@H](Cc1c[nH]c2ccccc12)N1C(=O)c2ccccc2C1=O,-35.8%
4,CN(C)CCN1C(=O)c2cccc3cc(N)cc(c23)C1=O,-27.7%

# Same assay, conditions: HDN33 neuroblastoma cells, measured here: with cisplatin IC20 combination, at 0.5 µM, stronger effect = higher value
row,SMILES,inhibition
1,Cc1ccc2nc(NCCN)c3ncc(C)n3c2c1,2.54%
2,C[C@]1(c2nc3c(C(N)=O)cccc3[nH]2)CCCN1,-24.4% and -3.22%
3,O=C(O)[C@H](Cc1c[nH]c2ccccc12)N1C(=O)c2ccccc2C1=O,-38.5%
4,CN(C)CCN1C(=O)c2cccc3cc(N)cc(c23)C1=O,-18.1%

# Same assay, conditions: HDN33 neuroblastoma cells, single agent, at 5 µM, stronger effect = higher value
row,SMILES,inhibition
1,Cc1ccc2nc(NCCN)c3ncc(C)n3c2c1,57.3%
2,C[C@]1(c2nc3c(C(N)=O)cccc3[nH]2)CCCN1,-21.8% and -0.922%
3,O=C(O)[C@H](Cc1c[nH]c2ccccc12)N1C(=O)c2ccccc2C1=O,-17%
4,CN(C)CCN1C(=O)c2cccc3cc(N)cc(c23)C1=O,62.5%

# Assay: growth inhibition, single agents and combos, ICB984, cell-based, cisplatin or BGB combos, synergistic combos for chromothripsis tumors (AID 1671451);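 also: cells exposed for 96 hours before readout; 0% = vehicle DMSO and 100% = killing by high DMSO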
# Settings: ICB984 medulloblastoma cells, drug combinations, BGB IC20 combo, at 0.005 µM, stronger effect = higher value
row,SMILES,inhibition
1,Cc1ccc2nc(NCCN)c3ncc(C)n3c2c1,10.7%
2,C[C@]1(c2nc3c(C(N)=O)cccc3[nH]2)CCCN1,-10.4% and 0.353%
3,O=C(O)[C@H](Cc1c[nH]c2ccccc12)N1C(=O)c2ccccc2C1=O,2.36%
4,CN(C)CCN1C(=O)c2cccc3cc(N)cc(c23)C1=O,-11.5%

# Same assay, conditions: ICB984 medulloblastoma cells, drug combinations, BGB IC40 combo, at 0.005 µM, stronger effect = higher value
row,SMILES,inhibition
1,Cc1ccc2nc(NCCN)c3ncc(C)n3c2c1,-98.8%
2,C[C@]1(c2nc3c(C(N)=O)cccc3[nH]2)CCCN1,-32.9% and -29.7%
3,O=C(O)[C@H](Cc1c[nH]c2ccccc12)N1C(=O)c2ccccc2C1=O,-26.6%
4,CN(C)CCN1C(=O)c2cccc3cc(N)cc(c23)C1=O,-22.2%

# Same assay, conditions: ICB984 medulloblastoma cells, drug combinations, BGB IC40 combo, at 0.05 µM, stronger effect = higher value
row,SMILES,inhibition
1,Cc1ccc2nc(NCCN)c3ncc(C)n3c2c1,52.7%
2,C[C@]1(c2nc3c(C(N)=O)cccc3[nH]2)CCCN1,-67.4% and -16%
3,O=C(O)[C@H](Cc1c[nH]c2ccccc12)N1C(=O)c2ccccc2C1=O,4.66%
4,CN(C)CCN1C(=O)c2cccc3cc(N)cc(c23)C1=O,-11.5%
